# Assay outcomes as filed in PubChem BioAssay.
# Sampled rows, rich in hits. Any-hit rate of the full collection: about 18%.
# TDP1 cell noCPT: qHTS for Inhibitors of human tyrosyl-DNA phosphodiesterase 1 (TDP1): qHTS in cells in absence of CPT; DT40 Tdp1-/- hTDP1 cells, no CPT, ATP luminescence, 48 h; Potency, µM (titrated, usually from 46.2 µM), inactives show top-dose activity change, negative = growth inhibition, usual class: inhibitors; 15% of 420,000 active; AID 686978, 2013; note: potency is the fitted concentration of half-maximal effect; % is set by controls: 0 for no effect and ±100 for the full control effect; nearly all actives have a fitted effect of over 55% in size
#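 Growth of hTDP1-complemented DT40 Tdp1-knockout cells is measured by ATP luminescence after at least 48 hr compound exposure at 37 °C, with DMSO substituting for the 20 nM CPT used in the parallel screen.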
# TDP1 cell CPT: DT40-hTDP1 cell growth loss with CPT; 12% of 420,000 active; chicken DT40 Tdp1-/-;hTDP1 cells + 20 nM CPT, ATP luminescence, 48 h; Potency, µM (series often up to 46.2 µM), for inactives: at the highest dose activity change, negative = growth inhibition, actives largely listed as inhibitors; AID 686979; note: potency is the fitted concentration of half-maximal effect; % is set by controls: 0 for no effect and ±100 for the full control effect; nearly all actives have a fitted effect of over 55% in size
#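 Chicken DT40 Tdp1-/- cells complemented with human TDP1, 400 cells/well, exposed to compounds plus 20 nM camptothecin for at least 48 h at 37 C; viability read as ATP content by CellTiter-Glo luminescence.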
# TGFb inhibitor: inhibitors of TGF-b signaling | AID 588855 | HepG2 CAGA-GFP TGF-b/SMAD3 reporter, GFP fluorescence, 18 h; TGF-beta stimulated, 500 pg/mL final | 1.2% of 410,000 active | Potency, µM (series often up to 46.1 µM), without a hit: at the top dose activity, negative = inhibition, most hits filed as inhibitors; note: potency is the fitted concentration of half-maximal effect; % is set by controls: 0 for no effect and ±100 for the full control effect; nearly all actives have a fitted effect of over 65% in size
#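 TGF-beta reporter screen: HEPG2 CAGA-GFP, 1% FBS, 500 pg/mL TGF-beta final, 18 h; per-cell GFP summed per well; curves fitted and categorized by class.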
# TDP1 block: TDP1 (human) enzyme inhibition; recombinant TDP1, AlphaScreen DNA substrate cleavage; Potency, µM (series often up to 130 µM), without a hit: at the top dose activity change, negative = inhibition, actives largely listed as inhibitors; 0.28% of 350,000 active; note: potency is the fitted concentration of half-maximal effect; % is set by controls: 0 for no effect and ±100 for the full control effect; nearly all actives have a fitted effect of over 40% in size
# Target sequence (Q9NUW8 whole entry, looked up): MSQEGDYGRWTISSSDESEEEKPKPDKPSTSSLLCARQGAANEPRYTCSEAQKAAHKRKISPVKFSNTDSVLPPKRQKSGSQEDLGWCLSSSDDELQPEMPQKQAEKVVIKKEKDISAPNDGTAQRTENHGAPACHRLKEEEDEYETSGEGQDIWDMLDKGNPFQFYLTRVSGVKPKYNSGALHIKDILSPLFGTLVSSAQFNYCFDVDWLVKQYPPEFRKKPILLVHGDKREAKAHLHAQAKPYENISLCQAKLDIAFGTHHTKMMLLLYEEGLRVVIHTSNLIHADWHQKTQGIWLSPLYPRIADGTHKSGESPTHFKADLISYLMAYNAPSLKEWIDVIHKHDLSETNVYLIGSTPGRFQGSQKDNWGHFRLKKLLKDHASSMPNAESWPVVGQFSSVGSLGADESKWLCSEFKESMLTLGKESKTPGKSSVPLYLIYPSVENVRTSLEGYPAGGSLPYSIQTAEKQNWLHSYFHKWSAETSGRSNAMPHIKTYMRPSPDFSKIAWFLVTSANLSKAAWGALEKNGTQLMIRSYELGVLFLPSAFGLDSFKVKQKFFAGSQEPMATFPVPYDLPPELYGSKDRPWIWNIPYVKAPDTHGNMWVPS
#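 AlphaScreen read-out: signal falls as enzyme removes the 3' tyrosine-FITC from a 5'-biotinylated DNA oligo (15 nM, 5 min, RT). Enzyme was E. coli-made recombinant Tdp1 at 1 nM, exposed to compound for 15 min beforehand; beads 10 ug/ml, 10 min.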
# HepG2 tox: kills HepG2 cells in TGF-b inhibitor counter-screen. AID 588856. HepG2 CAGA-GFP viability, ATP luminescence, 18 h. 0.76% of 410,000 active. Potency, µM (doses to about 46.1 µM), for inactives: top-dose activity change, negative = cytotoxicity, usual class: cytotoxic; note: potency is the fitted concentration of half-maximal effect
#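 CellTiter-Glo luminescence gave cytotoxicity after 18 hours at 37 degrees C. The cells were HepG2 CAGA-GFP in 1% FBS DMEM, stimulated with 500 pg/mL TGF-beta after compound addition. %Activity was normalised to no-cell wells (complete cell-killing) and DMSO (no toxicity), and curves were fitted and classified.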
# IL-1B inflam inh: blocks inflammasome-driven IL-1 beta release. THP-1 LPS/ATP IL-1B secretion, AlphaLISA, 16 h; stronger effect = lower value. activity change, % at 57.5 µM. 4.7% of 360,000 active; in the data active = activity change below about -50%; inconclusive = mostly about -30% to -49%; note: % is set by controls: 0 for no effect and ±100 for the full control effect
#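 THP-1 cells pretreated 1 hr with compounds (up to 57.5 uM final), then stimulated with LPS (250 ng/mL final) plus ATP (1.25 mM final); secreted IL-1B measured by AlphaLISA after 16 hr, decreased signal indicating inhibition.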
# An asterisk follows results filed as active; ? = inconclusive; nt = not tested or not shown; [ ] = remark or other dose. Unless noted, calls come from the whole dose curve; as a rule, active = well fitted curve in the direction sought with a large enough effect; inconclusive = small, poorly fitted or top-dose-only effect, or another doubt; inactive = no such curve, though single readings can be large; an effect the other way counts as inactive or inconclusive.
SMILES,TDP1 cell noCPT,TDP1 cell CPT,TGFb inhibitor,TDP1 block,HepG2 tox,IL-1B inflam inh
CN(CC(=O)NCc1ccc(F)cc1)Cc1ccc(Br)cc1,?,-29%,-12%,0%,-16%,-72*
O=C(CSc1nnc(C2CC2)n1-c1ccccc1)N1CCNC1=O,-1%,1%,4%,0%,14%,-21
CCN(CC)CCN(Cc1cc2cc(C)ccc2[nH]c1=O)C(=S)Nc1ccccc1,?,?,-4%,-3%,-24%,?
CCCCN(CC)C(=O)Cn1c(=O)sc2ccccc21,-4%,5%,-7%,4%,-6%,5
COC(=O)CSc1cccc2c1C(=O)CC2c1ccccc1 (configuration not stated),-6%,6%,2%,nt,3%,-12
O=C(NCc1nc2ccccc2[nH]1)C1=C[C@@H](c2ccccc2)C[C@@H](OCCCCO)O1,?,10%,-1%,10%,-5%,2
CC/C=C/C(=O)N1CC2(CC(c3cccc(NC(=O)CCCCC)c3)=NO2)C[C@H]1C(N)=O (some centres not stated),0%,6%,-1%,2%,-2%,-7
Cc1nc(C(F)(F)F)ccc1C(=O)N1CCC1(C)C(=O)NCc1cccs1 (configuration not stated),-8%,-9%,2%,nt,12%,-18
CCC(NC(=S)NC1CCCCC1)c1ccc(C(C)C)cc1 (configuration not stated),nt,nt,nt,3%,nt,nt
O=C(COc1ccc(-c2ccccc2)cc1)N/N=C/c1ccccc1Br,?,-4%,?,4%,-6%,-9
Cc1c(CCO)sc[n+]1CC(=O)c1ccc(F)cc1,-5%,-13%,?,nt,-31%,nt
Cc1ccc(C(=O)NCCc2ccccc2)cc1,?,-2%,-5%,nt,-58%,-8
COc1ccc(NC(=O)[C@@H]2CCCN2C(=O)[C@@H]2Cc3ccccc3CN2C(=O)OC(C)(C)C)cc1,23µM*,-22%,?,8%,-6%,-2
CCn1cc(C(=O)O)c(=O)c2cc(F)c(N3CCNC(C)C3)c(F)c21 (configuration not stated),?,15µM*,nt,-12%[56.1 µM],nt,nt
Cn1cc(CNCc2cn(C)nc2-c2ccc(C3CCCCC3)cc2)cn1,18µM*,?,9%,8%,-19%,-71*
CC(=O)Nc1ccc(N=Cc2c(O)c3ccccc3oc2=O)cc1,-11%,21µM*,12%,nt,1%,-5
COc1ccc(-c2cc(C(=O)NCC3CCCO3)c3cc(C)ccc3n2)cc1 (configuration not stated),16µM*,-5%,-11%,3%,-13%,-7
O=C(C(Cl)Cl)N1c2ccccc2OCC1c1ccccc1 (configuration not stated),15µM*,18µM*,?,-1%,-29%,-9
CCO[C@@H]1OC(C(=O)N2CCCCCCC2)=C[C@H](C2CCCCC2)[C@H]1CCCO,?,13µM*,?,5%,-18%,-26
CCC1(C)CC(CC(=O)O)(c2ccccc2OC)CCO1 (configuration not stated),1%,11%,-1%,2%,11%,24
Cc1ccc(CN(Cc2ccco2)c2cnc(S(C)(=O)=O)nc2C(=O)Nc2ccc(Br)cc2)o1,?,18µM*,-1%,8%,-23%,nt
COc1cc(OC)cc(C(=O)N[C@H](C(=O)NC23CC4CC(CC(C4)C2)C3)C(C)C)c1,?,29µM*,-2%,8%,-34%,33
COc1cccc(N2CCN(C(=O)C3CCN(S(=O)(=O)c4cccs4)CC3)CC2)c1,13µM*,?,-2%,2%,1%,18
Cc1cccc(C)c1N1CCN(C(c2ccnc3ccccc23)c2nnnn2-c2ccc3c(c2)OCCO3)CC1 (configuration not stated),15µM*,18µM*,nt,nt,nt,?
CCOC(=O)N1CCN(Cc2ccc3c(c2)CN(C(=O)c2cc(-c4ccccc4)on2)CCO3)CC1,21µM*,-6%[9.04 µM],nt,nt,nt,nt
SMILES,TDP1 cell noCPT,TDP1 cell CPT,TGFb inhibitor,TDP1 block,HepG2 tox,IL-1B inflam inh
CSc1cc(-c2ccc(Cl)cc2)n(Cc2ccccc2)c(=O)c1C#N,15µM*,?,2%,1%,6%,4
COc1cccc(CN(C)C(=O)C23CC4CC(CC(NC(C)=O)(C4)C2)C3)c1OC,-8%,?,2%,3%,9%,11
CC(=O)N1Cc2cc(C(=O)NCC(F)(F)F)nc(-c3cccc(-c4cccnc4)c3)c2[C@H]1CCO,-19%,-20%,nt,nt,nt,-10
S=C1NC2=C(CCC/C2=C\c2ccccc2)C(c2ccccc2)N1 (configuration not stated),15µM*,?,?,8%,-32%,-1
C[C@H]1O[C@H](O[C@H]2[C@H](O)[C@@H](O)[C@@H](O[C@H]3[C@H](O)[C@@H](O)[C@H](O)O[C@@H]3CO)O[C@@H]2CO)[C@H](O)[C@@H](O)[C@@H]1N[C@H]1C=C(CO)[C@@H](O)[C@H](O)[C@H]1O,11%,9%,nt,nt,nt,nt
COc1ccc(-n2c(SCCC#N)nnc2-c2cc(Cl)ccc2OC)cc1Cl,16µM*,?,0%,4%,-3%,30
O=C(N/N=C/c1cccnc1)c1ccc(F)cc1,-12%,2%,-1%,nt,-17%,-11
Oc1ccc(C[C@H]2CNCCN2CCc2cc(C(F)(F)F)cc(C(F)(F)F)c2)cc1,?,10µM*,?,nt,-108%,?
O=C(Cc1ccc(Br)cc1)NCc1ccccc1,2.1µM*,2.9µM*,?,nt,19%,33
N=c1oc2ccc(Cl)cc2cc1C(=O)NC1CCCCCC1,21µM*,26µM*,-2%,2%,-1%,nt
COc1ccc(-c2nn(-c3ccccc3)cc2C(=O)N(C)CC(=O)Nc2cccc(F)c2)cc1,?,?,?,-2%,-38%,-25
CN(C)CC(CCC(CN(C)C)C(=O)c1ccccc1)C(=O)c1ccccc1 (configuration not stated),1.6µM*,1.5µM*,6.3µM*,3%,-103%,-100*
COc1ccccc1-c1cnc(C(O)c2ccc(C)cc2C)[nH]1 (configuration not stated),?,-28%,-4%,nt,-35%,-9
